# Data taken from PubChem BioAssay (NCI).
# “And” between values parts separate entries of the source, which are not always exact repeats. Identical values can stand only once. The panel holds about 83,000 compounds, 20% with a hit somewhere; the sample as a whole holds those more often.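 The test compound was applied at a single concentration to cells in 96-well plates for 48 hours, and percent growth was recorded.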 Values without a mark were called inactive. The source made the active and inactive calls. Rule for the calls: active = growth percent below 10; inactive = the rest.
# Experiments:
# Test in all cases: NCI-60 one-dose screen, 48 h (100 = growth as untreated, 0 = no growth, -100 = all killed)
# Conditions in all cases: 10 µM unless noted
# [1] = test system: T-47D breast
# [2] = test system: BT-549 breast
# [3] = test system: MDA-MB-435 melanoma
# [4] = test system: SW-620 colon
# [5] = test system: MCF7 breast
# [6] = test system: HCT-116 colon
# [7] = test system: HCC-2998 colon
# [8] = test system: KM12 colon
SMILES,growth [1],growth [2],growth [3],growth [4],growth [5],growth [6],growth [7],growth [8]
CCN1C(=O)/C(=c2\sc3n(c2=O)C2C(NN=3)N(CC)C(=O)N2CC)c2ccccc21 (stereo not given),39.5%,17.8%,-32.6% (active),29.7%,26%,9.36% (active),30%,13.7%
CCN(CC)/C([O-])=c1\cccc\c1=C1\N=C(c2ccccc2)N=C1[n+]1ccc(-c2ccccc2)cc1,90.5%,93.3%,96.8%,91.6%,93%,97%,93.3%,96.3%
CN1CCN(Cc2ccc(NC(=O)c3cccc(C#Cc4c(N)ncc5ccc(F)cc45)c3)cc2C(F)(F)F)CC1,14.8%,28.5%,-95.9% (active),-91.6% (active),-80.9% (active),-93.1% (active),-86.8% (active),-82.1% (active)
C[C@@H]1O[C@@H](O[C@H]2[C@@H](OC(=O)[C@]34CCC(C)(C)C[C@H]3C3=CC[C@@H]5[C@@]6(C)C[C@H](O)[C@H](O[C@@H]7O[C@H](CO)[C@@H](O)[C@H](O)[C@H]7O)[C@@](C)(CO)[C@@H]6CC[C@@]5(C)[C@]3(C)C[C@H]4O)OC[C@@H](O)[C@@H]2O)[C@H](O)[C@H](O[C@@H]2OC[C@@H](O)[C@H](O[C@@H]3OC[C@](O)(CO)[C@H]3O[C@@H]3OC[C@@H](O)[C@H](O)[C@H]3O)[C@H]2O)[C@H]1O[C@@H]1OC[C@](O)(CO)[C@H]1O,49.8%,74.4%,52.1%,75.4%,68.9%,46.3%,-1.75% (active),66.5%
Nc1ccc(-c2nc3ccc4[nH]ncc4c3c3c2CCCC3)cc1F,14.6%,10%,14.2%,18.7%,29.2%,11.1%,44.3%,12.3%
CCOc1ccccc1NC(=O)c1cc2ccccc2cc1O,51.7%,85%,49.4%,64.7%,70.3%,31.9%,76.3%,33.6%
Cc1oc2c(Cc3ccc(NC(=O)c4ccc(Cl)cc4)cc3)ncnc2c1C(=O)NO,96.8%,103%,92.5%,105%,91.1%,98%,97.9%,95.9%
CCN(CC)CC(=O)Nc1ccc2ncnc(Nc3ccc(Oc4cccc(F)c4)c(Cl)c3)c2c1,54.5%,78.5%,75%,67.6%,52.9%,64.7%,53.1%,51.5%
Cn1cc(-c2csc(-c3c[nH]c4ccc(F)cc34)n2)c2cnccc21,-65% (active),76.6%,-90.5% (active),-86.7% (active),-25.1% (active),-89.9% (active),-54.9% (active),-11.8% (active)
N#CC1C(=O)c2ccccc2C1c1ccccc1 (stereo not given),96.5% and 99.9%,107%,104% and 102%,121% and 104%,102% and 99.5%,105% and 101%,111% and 115%,109% and 102%
